Test results: publication PMC8159961, “Exploring protein hotspots by optimized fragment pharmacophores” (Nature Communications, 2021)

The molecules below were run against thrombin (human, UniProt P00734) (assay: primary screen, binary call; higher = more effect of the substance). Conditions: 200 µM; call rule not given here.
Parameters: screenings were carried out in duplicate in one independent experiment
Protocol: Protease inhibitory assays were performed in transparent microtiter plates in a final volume of 200 µL with the use of chromogenic substrates. The reaction rates in the absence and in the presence of the inhibitor were measured; screenings were carried out in duplicate in one independent experiment and Ki values were determined in triplicate in two independent experiments.

SMILES	Thrombin
O=c1ccc2c([nH]1)CCCC2	0 (inactive)
Nc1nnc(-c2cccs2)[nH]1	1 (active)
c1ccc(-c2ccncc2)cc1	0 (inactive)
O=C(c1ccccc1F)N1CCNCC1	0 (inactive)
O=C(O)c1cnc(-c2ccccc2)s1	1 (active)
CC(=O)c1ccc2c(c1)CCCN2	0 (inactive)
N#CCCN1CCc2ccccc21	0 (inactive)
O=C1CSC(Nc2ccc(F)cc2)=N1	0 (inactive)
CN1CC(=O)NC1=O	0 (inactive)
O=C(Nc1ccccc1)C1CC1	0 (inactive)
O=C(O)C1CCCN(C(=O)N2CCCC2)C1 (stereo not shown)	0 (inactive)
COc1ccc(CN2CCNCC2)cc1F	0 (inactive)
Cc1ccc(CCNc2ccccc2)cn1	0 (inactive)
O=C1CCC(=O)N(c2ccccc2)N1	0 (inactive)
NC(c1ccccc1)c1ccccc1	0 (inactive)
N[C@H]1c2ccccc2C[C@H]1CO	0 (inactive)
c1ccc2sc(N3CCNCC3)nc2c1	0 (inactive)
Cc1nccn1Cc1cccc(C#N)c1	0 (inactive)
Oc1ccccc1N1CCCCC1	0 (inactive)
Oc1ccc(C2CCNCC2)cc1	0 (inactive)

SMILES	Thrombin
CC(=O)c1sc(-c2ccc(O)cc2)nc1C	1 (active)
CCCN1C(=O)CC(=O)NC1=S	0 (inactive)
O=c1[nH]ncc2c1oc1ccccc12	0 (inactive)
Oc1nnc(-c2ccccc2)o1	0 (inactive)
COc1ccccc1N1CCNCC1	0 (inactive)
c1cnc2c(c1)NCCC2	0 (inactive)
Brc1ccc(-c2ccon2)cc1	0 (inactive)
O=C1CCN(c2ccncc2)CC1	0 (inactive)
CC(=O)c1ccc2c(c1)CNCC2	0 (inactive)
FC1(F)CNCC(F)(F)O1	0 (inactive)
Nc1ccc(SC(F)F)cc1	0 (inactive)
O=C1CNCCN1c1ccccc1	0 (inactive)
COc1ccccc1C1CCNCC1	0 (inactive)
c1ccc(Nc2nncs2)cc1	0 (inactive)
CC(CN)N1CCc2sccc2C1 (stereo not shown)	0 (inactive)
Oc1ccc(-n2cncn2)cc1	0 (inactive)
O=C(NC1CC1)c1ccccc1O	0 (inactive)
O=C1CCN(c2ccccn2)CC1	0 (inactive)
CCn1cnc2ccccc21	0 (inactive)
O=C1CC(CSc2ccc(Cl)cc2)=NN1	0 (inactive)
